D1 PAM = enhances dopamine response at the human D1 receptor; P21728; HEK293 TREx D1 cells, calcium flux, dopamine EC20 potentiation; potentiation, % at 10 µM; actives 0.036% (n = 360,000); AID 504651; in the data active means potentiation above about 30%; further: 0% is about no effect
DRD3 agonist = D3 dopamine receptor (human) agonism; P35462; D3R DiscoveRx beta-arrestin cells, luminescence, 90 min; max activation, %; actives 0.58% (n = 410,000); AID 652048; in the data active means max activation above about 30%; further: 0% is about no effect
Target sequence (P35462 whole entry, looked up): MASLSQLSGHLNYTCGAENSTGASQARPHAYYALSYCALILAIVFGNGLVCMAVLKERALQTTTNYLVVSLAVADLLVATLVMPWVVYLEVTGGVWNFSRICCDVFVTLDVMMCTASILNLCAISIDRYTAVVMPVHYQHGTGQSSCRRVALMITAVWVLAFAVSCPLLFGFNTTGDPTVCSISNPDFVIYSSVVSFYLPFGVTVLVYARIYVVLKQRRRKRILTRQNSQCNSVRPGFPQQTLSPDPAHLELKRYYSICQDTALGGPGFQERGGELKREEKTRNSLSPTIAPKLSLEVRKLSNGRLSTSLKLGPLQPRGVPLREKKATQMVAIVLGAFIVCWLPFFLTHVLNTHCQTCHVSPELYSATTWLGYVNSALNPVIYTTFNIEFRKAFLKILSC
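Agonist-mode cell screen: cells plated at 1500/well and incubated overnight at 37 °C, then exposed to library compounds for 90 min at 37 °C. Detection reagent was added for 30–60 min at room temperature, and luminescence was read.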
D1 antagonist = blocks dopamine activation of the human D1 receptor | HEK293 TREx D1 cells, calcium flux, dopamine EC80; active compounds read low | activity change, negative = inhibition, % at 10 µM | actives 3.2% (n = 360,000) | AID 504652; in the data active means activity change below about -30%; further: on the % scale 0 is the no-effect control and ±100 the full control effect
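Inducible Hek293 Trex D1 cells (tetracycline, overnight, 30 C). Calcium dye 30–90 min RT. Antagonist mode: EC80 dopamine added after 180 s compound read.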
D1 ag = agonists of human D1 dopamine receptor; P21728; HEK293 T-REx D1 cells, calcium flux, agonist mode; activation, % at 2 µM; actives 1% (n = 360,000); in the data active means activation above about 30%; further: 0% is about no effect
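Tetracycline-induced HEK293 TREx D1 cells, force-coupled to calcium signalling, were dye-loaded with a no-wash calcium kit. Compound was pin-added after a 10 s baseline. Fluorescence was read kinetically at 1 cycle/s for 180 s, with calcium rises flagged as agonism.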
DRD3 antagonist = D3 dopamine receptor (human) antagonism. actives 2.5% (n = 360,000). AID 652054. max response, negative = inhibition, %. D3R cells, DiscoveRx beta-arrestin luminescence, antagonist mode; active compounds read low. P35462; in the data active means max response below about -50%; inconclusive means no clear call, values can overlap the other calls; further: on the % scale 0 is the no-effect control and ±100 the full control effect
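Cells plated overnight at 1500 cells/well, then exposed to library compounds with dopamine controls for 90 minutes at 37 degrees C. DiscoveRx reagent added for 30–60 minutes at room temperature; luminescence read, quantitative HTS format.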
* hit, by the source's call; ? = inconclusive; nt = no result given. Sampled rows, rich in hits. Any-hit rate of the full collection: about 6.1%.

SMILES	D1 PAM	DRD3 agonist	D1 antagonist	D1 ag	DRD3 antagonist
COc1cccc(CNC(=O)CSc2ncc(S(=O)(=O)c3ccc(C)c(Cl)c3)c(=O)[nH]2)c1	-0.7	4.8	-2.6	2.7	nt
Cc1ccccc1NC(=O)CCN1CCc2ccccc2C1	-1.9	-5.7	21.5	2.6	-79.1*
Cc1ccc(OCC(=O)Nc2nnc(S(=O)(=O)N3c4ccccc4CC3C)s2)cc1 (stereo unspecified)	4.2	-3.3	3.3	-0.9	nt
Cc1nc2[nH]c(=O)c3c(n2n1)NC1=C(C(=O)CC(C)(C)C1)C3c1ccccc1 (stereo unspecified)	-2.7	-0.8	-51.3*	4.8	20.1
O=C(CSc1nnc(-c2cccs2)n1-c1ccccc1)NCC1CCCO1 (stereo unspecified)	-2.8	-5.1	-0.2	0.2	-1.9
COc1cc2c(cc1OC)C(C(C(=O)N(CCc1ccc(OC)c(OC)c1OC)CCc1ccc(OC)c(OC)c1OC)c1ccccc1)=NCC2 (stereo unspecified)	nt	0.9	nt	nt	nt
CCc1ccccc1N(CC(=O)NCCc1ccccc1)C(=O)CCC(=O)Nc1ccccn1	-12.0	-2.3	-30.0*	39.8*	-3.0
CCCN1Cc2cccc(C(=O)Nc3ccc(C(C)=O)cc3)c2C1=O	0.6	-2.6	2.3	1.7	nt
CCn1cc(S(=O)(=O)c2ccccc2)c(=O)c2cc(F)c(N3CCCCCC3)cc21	2.5	3.1	12.2	2.4	nt
Cc1ccc2[nH]c3c(=O)n(CC(=O)N4CCN(c5ccccc5F)CC4)ncc3c2c1	-7.7	1.0	8.1	0.8	nt
CCC(c1nnnn1-c1c(C)cccc1C)N1CCN(C/C=C/c2ccccc2)CC1 (stereo unspecified)	nt	-3.8	nt	nt	?
CCn1cc(CCC(=O)NC(C)c2ccccc2)c2ccccc21 (stereo unspecified)	-2.9	-0.3	12.3	0.0	-54.6*
COc1ccc(C(=O)/C(Br)=C\C(=O)O)cc1	nt	18.5	nt	nt	nt
COc1ccc(N2Cc3cccc(C(=O)Nc4ccc(C(C)C)cc4)c3C2=O)cc1	1.1	-3.1	-4.7	0.3	nt
FC(F)(F)c1ccc(NC(=S)NC2CCCCC2)cc1	-10.6	-0.4	-43.9*	19.9	-4.1
O=C(CN1CCCCC1)N1CCCc2ccccc21	5.8	-38.5	1.1	3.6	-82.3*
Cc1ccc(NC2=NC3(CCCC3)N=C(N)N2)c(C)c1	-4.4	4.0	-37.1*	0.7	12.0
O=C(CN1C(=O)S/C(=C/C=C/c2ccccc2)C1=O)Nc1ccc(C(=O)O)cc1	-4.7	16.2	-15.5	4.9	4.1
O=C(NCc1cccnc1)C(=O)NCC(c1cccnc1)N1CCN(c2ccccc2F)CC1 (stereo unspecified)	-4.6	7.1	1.5	7.1	nt
Cc1cc(-c2nn(-c3ccccc3F)cc2CN2CCN(c3ccccn3)CC2)c(C)s1	0.9	-18.7	1.7	0.7	-78.7*
Cc1cc(C)n2c(Nc3cccc(C(F)(F)F)c3)c(-c3ccsc3)nc2n1	-0.5	4.6	-1.9	0.0	nt
CCCCc1cc(=O)oc2c(CN3CCCC3)c(O)c(Cl)cc12	0.5	0.6	-33.0*	3.8	19.1
CC1(C)CC(=O)C(C=Nc2cccnc2)=C(O)C1	6.7	6.3	-11.9	2.1	-12.9
CCOC(=O)C(=CNc1ccc2c(c1)CCN2C(C)=O)C(=O)OCC	1.9	32.4*	6.3	-0.5	126.0
COc1ccc(CN2CCN(Cc3ccc(C)cc3)CC2)c(OC)c1	-7.1	-38.4	-28.1	4.4	-50.4*
SMILES	D1 PAM	DRD3 agonist	D1 antagonist	D1 ag	DRD3 antagonist
O=C(Cn1c(=O)nc(-c2ccccc2)c2ccccc21)NCc1ccccc1Cl	-1.5	9.9	8.2	9.6	nt
Cc1ccc(S(=O)(=O)NC(C)(C)CN2CCC(Cc3ccccc3)CC2)cc1	-12.2	-19.0	-13.8	11.3	-58.8*
COc1ccc(CNC(=O)c2sc3nc4n(c(=O)c3c2C)CCCCC4)cc1	-2.8	1.6	-4.6	49.8*	nt
CCOC(=O)c1c(C)c(-c2ccccc2)n(CC(=O)NCc2cccc(OC)c2)c1C	-7.5	-1.6	2.3	6.4	nt
CN1CCN(C(c2ccc(F)cc2)c2sc3nc(-c4ccco4)nn3c2O)CC1 (stereo unspecified)	4.9	3.8	nt	3.0	nt
Cc1nn(CCCC(=O)NCCc2ccc(Cl)cc2)c(=O)c2c1sc1ccccc12	-2.5	-2.1	8.7	1.5	nt
O=C(NCC1CCCO1)C(=O)NCC(c1ccco1)N1CCN(c2ccccc2F)CC1 (stereo unspecified)	0.7	50.8*	6.5	1.3	87.5
c1ccc(Sc2ncnc3c2oc2ccccc23)cc1	-4.7	9.6	-35.1*	0.6	3.6
CC1Cc2nc(SCC(=O)NCC3CCCO3)n(C)c(=O)c2S1 (stereo unspecified)	-0.5	13.8	0.2	1.1	-53.4*
CCC(=O)N1CCc2cc(S(=O)(=O)NC(C(=O)NCCc3cccc(C)c3)C(C)C)ccc21 (stereo unspecified)	-1.9	-7.7	-61.5*	-0.1	nt
Cc1ccc(C)c(NC(=O)CN2C(=O)c3cccnc3Oc3ccc(C)cc32)c1	-2.0	6.9	1.9	-1.3	nt
CC1CCCN(CC(O)COc2ccc(-c3ccccc3)cc2)C1 (stereo unspecified)	-1.6	-26.0	1.7	41.6*	?
Cc1nn(CC(=O)NCCCN2CCC(Cc3ccccc3)CC2)c(=O)c2cc(-c3ccccc3)nn12	-1.7	2.6	-3.3	-0.8	-87.8*
O=C(NNC(=O)c1ccccc1[N+](=O)[O-])c1ccc(NC(=O)c2ccccc2)cc1	-20.7	-9.3	-37.8*	3.7	-7.1
CC1Sc2ccc(C#N)cc2N(Cc2cccc(C(F)(F)F)c2)C1=O (stereo unspecified)	nt	-0.8	nt	nt	-51.0*
CCOc1ccc2nc(NC(=O)C(NS(=O)(=O)c3cccc4nsnc34)C(C)C)sc2c1 (stereo unspecified)	-5.9	-2.5	-33.5*	-0.2	-24.6
COc1cc(CN(C(=O)COc2ccc(Cl)cc2)c2ccccn2)cc(OC)c1OC	-0.1	-7.5	-6.8	2.4	nt
COc1ccc(C(CC(=O)Nc2cc(Cl)c(OC)cc2OC)N2Cc3ccccc3C2=O)cc1 (stereo unspecified)	0.1	46.6*	2.5	4.9	nt
CCNCc1ccccc1OCc1ccccc1	-7.2	-9.9	-8.3	3.5	-0.5

High-throughput results deposited in PubChem by National Center for Advancing Translational Sciences (NCATS).
